HEK293 cAMP ctrl: qHTS Assay for Agonists of the Thyroid Stimulating Hormone Receptor: Activators of Intracellular cAMP Concentrations in Parental HEK 293; parental HEK293 CNG cAMP sensor, membrane potential fluorescence; hit rate 2.5% among 73,000; Potency, µM (series often up to 57.1 µM), without a hit: top-dose activation, usual class: activators; also: % of control where 0% means no effect; nearly all actives have a fitted effect of over 55% in size
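Parental HEK 293 cells stably expressing a modified CNG channel (no TSHR) report cAMP rise as membrane depolarization. Membrane potential dye with 100 uM RO 20-1724 was loaded for 60 min at room temperature, then compound added for 30 min; fluorescence read at 590 nm.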
GBA mod: Glucocerebrosidase. Lysosomal acid glucosylceramidase (Homo sapiens), P04062. purified enzyme, resorufin glucoside fluorescence (screen aimed at inhibitors), 20 min. Potency, µM. hit rate 1.1% among 48,000. AID 360, 2006; in the data active = potency below about 15 µM; inconclusive = mostly about 16 µM to 33 µM;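 also: the screen sought inhibitors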
Target sequence (P04062 whole entry, looked up): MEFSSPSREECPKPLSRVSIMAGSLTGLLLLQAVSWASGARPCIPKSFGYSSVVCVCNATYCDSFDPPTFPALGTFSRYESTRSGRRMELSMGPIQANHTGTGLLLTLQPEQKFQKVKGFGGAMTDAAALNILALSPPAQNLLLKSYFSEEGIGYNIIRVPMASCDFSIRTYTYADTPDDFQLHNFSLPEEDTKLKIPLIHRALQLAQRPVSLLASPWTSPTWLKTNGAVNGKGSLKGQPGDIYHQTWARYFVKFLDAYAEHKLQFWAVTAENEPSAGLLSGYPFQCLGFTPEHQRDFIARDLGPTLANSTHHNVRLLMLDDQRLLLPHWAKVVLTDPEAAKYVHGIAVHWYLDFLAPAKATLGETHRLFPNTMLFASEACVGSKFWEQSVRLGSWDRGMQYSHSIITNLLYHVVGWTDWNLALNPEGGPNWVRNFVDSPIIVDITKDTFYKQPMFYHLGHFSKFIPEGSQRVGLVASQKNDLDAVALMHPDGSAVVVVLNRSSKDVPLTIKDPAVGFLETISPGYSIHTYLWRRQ
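Wild-type enzyme at 0.2 nM final in 50mM citric acid/KH2PO4, 10mM sodium taurocholate, 0.01% tween-20, pH 5.9, with resorufin beta-D-glucopyranoside at 30 uM final. Compounds titrated, 20 min at RT, red fluorescence read; AC50 from titration.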
TSHR ag: qHTS Assay for Agonists of the Thyroid Stimulating Hormone Receptor. hit rate 0.48% among 73,000. Potency, µM (top dose mostly 57.1 µM), inactives show top-dose activation, actives largely listed as activators. HEK293-CNG-TSHR cells (CNG channel as cAMP sensor), membrane potential dye, cAMP. AID 926, 2007; active = well fitted activation curve with a large enough effect in the main read-out, with a control signal flat, not every such curve was filed as active; inconclusive = small, poorly fitted or top-dose-only effect, or a change in a side signal; inactive = no such curve, though single readings can be large or run the other way; % of control where 0% means no effect;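 also: the control signal comes from parental cells without the receptor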
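HEK 293 cells stably expressing TSHR and a cAMP-gated CNG channel; parental CNG-only cells as counterscreen. Cells preloaded 60 min with membrane potential dye plus 100 uM RO 20-1724, then compound 30 min; fluorescence read at 590 nm.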
FLuc inh: qHTS Assay for Inhibitors of Firefly Luciferase; purified firefly luciferase, luminescence, 8 min; Potency, µM (doses to about 57.1 µM), for inactives: top-dose activity change, negative = inhibition, usual class: inhibitors; hit rate 2.2% among 72,000; Luciferin 4-monooxygenase (Photinus pyralis), P08659; also: % is scaled to controls: 0 for no effect and ±100 for the full control effect; nearly all actives have a fitted effect of over 40% in size
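Compounds were tested as concentration series (qHTS) against purified P. pyralis luciferase with luciferin and 10 uM ATP in 50 mM imidazole pH 7.2, 50 mM KCl, 7 mM MgCl2, 0.01% Tween 20, 0.05% BSA. Luminescence was read after 8 min at ambient temperature.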
ERK AVP block: qHTS Assay for Inhibitors of the ERK Signaling Pathway using a Homogeneous Screening Assay; AID 995, 2007; HEK293-V1b, vasopressin-stimulated pERK AlphaScreen; hit rate 0.99% among 72,000; Potency, µM (series often up to 57.5 µM), without a hit: at the highest dose activity, negative = inhibition, usual class: inhibitors; also: % is scaled to controls: 0 for no effect and ±100 for the full control effect; nearly all actives have a fitted effect of over 55% in size
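Overnight-seeded V1b-HEK293 cells in 1% FBS got compound, then vasopressin (25 nM final, 5 min, 37C), then lysis buffer. AlphaScreen detection of phospho-ERK; activity normalized to basal and full-stimulation controls.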
Bst PK mod: Pyruvate Kinase; purified pyruvate kinase, luminescence ATP production; ribose 5-phosphate activator present at AC10; Potency, µM; hit rate 1.2% among 51,000; in the data active = potency below about 11 µM; inconclusive = mostly about 12 µM to 25 µM;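 the screen sought inhibitors and activators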;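 also: scaled between full activation by ribose 5 phosphate and full inhibition by luteolin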
Starred values were filed as active, the others as inactive; i = inactive; ? = inconclusive; · = no result shown; [ ] = dose if it differs, or a comment. Compounds with a hit are over-represented: about 6.1% of the library has one in this group of screens. Unless noted, calls follow the shape of the dose curve; as a rule, active = well fitted curve in the direction sought with a large enough effect; inconclusive = small, poorly fitted or top-dose-only effect, or another doubt; inactive = no such curve, though single readings can be large; an effect the other way counts as inactive or inconclusive. Potency is read from the fitted curve at half-maximal effect.

SMILES	HEK293 cAMP ctrl	GBA mod	TSHR ag	FLuc inh	ERK AVP block	Bst PK mod
NCCC1([N+](=O)[O-])CCNCC1	2%[11.4 µM]	·	-1%[11.4 µM]	3%[11.4 µM]	5%[11.5 µM]	·
O=c1c2ccccc2cnn1-c1nc2ccccc2s1	7%	>77	-11%	0.16µM*	-5%	0.16*
CCn1c(C(=O)N2CCCC(C(=O)O)C2)cc2sccc21 (stereo not given)	3%	>77	9%	0%	-1%	>57
CCNc1ncc2ncc(=O)n(Cc3cccs3)c2n1	?	·	?	0%[11.4 µM]	-30%	·
O=S(=O)(c1ccccc1)N1CCC2(CCCN(c3cccc(-c4ccccc4)c3)C2)CC1	14%	·	2%	1%[11.4 µM]	31%	·
Cc1ccc(S(=O)(=O)N2CCCC(C(=O)NC3=NCCS3)C2)cc1 (stereo not given)	-3%	?	2%	1%	-27%	6.3*
COc1ccc(NC(=O)C2CCN(c3cc(C)nc(-c4ccccc4)n3)CC2)cc1	-10%	13*	-1%	-3%	11%	>57
O=c1c(CCc2ccccc2)nc2cnc(N3CCNCC3)nc2n1CCc1ccccc1	9%	·	0%	0%[11.4 µM]	?	·
COc1ccc(C(=O)N2CCC3(CCN(Cc4nccs4)CC3)CC2)cc1	3%	·	2%	2%[11.4 µM]	-2%	·
c1coc(-c2nnc(-c3ccc4c(c3)OCO4)o2)c1	?	·	?	10µM*	-7%	·
CC(C)Oc1ccc2c(=O)c(-c3ccccc3)coc2c1	·	·	·	5µM*	·	i
Cc1nc2cnc(OCc3ccccc3)nc2n(CCc2ccccc2)c1=O	10µM*	·	?	0%[11.4 µM]	6%	·
COC(=O)c1ccccc1NC(=O)CSc1nnc(COc2cccc(OC)c2)n1C	13µM*	>77	?	-1%	7%	>57
CCCc1nc2ccccc2c(C(=O)OC2CCOC2=O)c1CC (stereo not given)	20%	12*	15%	1%	-3%	>57
COCCn1c(=O)c(CCc2ccccc2)nc2cnc(Oc3ccc(OC)cc3)nc21	?	·	?	1%[11.4 µM]	-4%	·
O=C(NCc1ccc2c(c1)OCO2)c1ccc(-c2ccc(Cl)cc2)o1	?	>77	?	3%	32µM*	·
COc1ccc(-c2ccc(SCC(=O)Nc3cc(C)on3)nn2)cc1OC	1%	>77	1%	13µM*	-22%	i
CCOC(=O)c1cc(C#N)c(SCc2ccc(C#N)cc2)nc1C	32µM*	>77	?	-7%	30%	>57
COc1ccc(C)cc1NC(=O)c1cc2c(C)nc3ccccc3c2o1	12%	>77	11%	2%	-17%	>57
O=C(O)[C@@H](O)c1ccc(F)cc1	6%[11.4 µM]	·	3%[11.4 µM]	2%[11.4 µM]	18%[11.5 µM]	·
COc1ccccc1C(=O)NCc1ccc2c(c1)OCO2	2%	·	19%	1%	-5%	·
O=C(Nc1cccc(Cl)c1)N(CCCN1CCOCC1)Cc1ccccc1F	24%	11*	13%	-3%	-14%	>57
CC(=O)OC(C)(C)N=Nc1ccc(Br)cc1	7%[11.4 µM]	·	·	4%[11.4 µM]	·	·
Cc1cccc(-c2noc(CCC(=O)Nc3ccccc3)n2)c1	3%	>77	4%	0%	?	>57
C[C@@H]1C=CCC(=O)OC[C@H](C)C(=O)OC[C@H]2O[C@H]1C=C[C@@H]2O	4%[11.4 µM]	·	8%[11.4 µM]	-1%[11.4 µM]	-5%[11.5 µM]	·
SMILES	HEK293 cAMP ctrl	GBA mod	TSHR ag	FLuc inh	ERK AVP block	Bst PK mod
O=C(Nc1ccc(F)cc1)c1ccc(S(=O)(=O)NCC2CCCO2)cc1 (stereo not given)	3.2µM*	>77	?	-1%	-9%	>57
Cc1ccc(S(=O)(=O)N(Cc2nccn2C)C(C)C)cc1	25%	>77	25µM*	1%	0%	>57
CCOc1ccc2[nH]c(=O)c(CN(Cc3ccc(C)cc3)C(=O)N3CCCC3)cc2c1	32µM*	i	?	4%	15%	>57
CN(C)c1ccc(C2=NOC(CN3C(=O)c4ccccc4S3(=O)=O)C2)cc1 (stereo not given)	-6%	>77	1%	16µM*	?	·
CCOC(=O)CSc1nnc(-c2ccco2)n1-c1ccccc1	29%	>77	6%	1%	3%	>57
CCC(C)(C)NC(=O)C(c1cccn1C)N(Cc1ccccc1)C(=O)Cn1nnc2ccccc21 (stereo not given)	10µM*	>77	?	1%	-15%	>57
Cc1cc(C)c2c(n1)nn1c(NCCCn3ccnc3)cc(C)nc21	6%	>77	1%	1%	4%	>57
O=C(NC1=NCCS1)c1ccc2c(c1)C(=O)N(Cc1ccco1)C2=O	0%	>77	24%	1%	-13%	>57
COCCn1c(=O)c(CCc2ccccc2)nc2cnc(Oc3ccccc3)nc21	25µM*	·	?	0%[11.4 µM]	8%	·
O=C(O)CNCCc1ccccc1	-56%[11.4 µM]	·	?	1%[11.4 µM]	-15%[11.5 µM]	·
COc1ccc(N2CCN(Cc3cc(=O)oc4cc(C)c(Cl)cc34)CC2)cc1	-6%	5.3*	-1%	0%	-8%	>57
COc1ccc(-c2csc(NCc3ccco3)n2)cc1C	-6%	·	-17%	7.9µM*	?	·
CCOc1ccc(N2Cc3ncccc3C2=O)cc1	1%	>77	-5%	-29%	-7%	11*
CCC/C=C(\CCC)C(NC(=O)C(C)(C)C)c1ccc(C(=O)OC)cc1 (stereo not given)	16µM*	·	?	·	16%	·
Cn1cccc1C(=O)N1CCC[C@@]2(CCN(Cc3cc(C(F)(F)F)cc(C(F)(F)F)c3)C2)C1	13µM*	·	?	-1%[11.4 µM]	-12%	·
N#C/C(=C\c1ccc(O)c(O)c1)C(=O)NCCc1ccccc1	?	·	?	0%	?	·
CC(=O)OC[C@H]1O[C@@H](O/N=C\[C@@H](C)[C@H](OCc2ccccc2)C(C)C)[C@H](OC(C)=O)[C@@H](OC(C)=O)[C@H]1OC(C)=O	-2%[11.4 µM]	·	-6%[11.4 µM]	0%[11.4 µM]	13%[11.5 µM]	·
CCOc1ccccc1N1CCN(S(=O)(=O)c2cccs2)CC1	10µM*	>77	?	2%	3%	>57
c1ccc(CSc2nnc(-c3ccco3)n2Cc2ccco2)cc1	20%	>77	·	2%	-5%	>57
CC1(NC[C@@H](O)COc2cccc3[nH]ccc23)CCC(C(C)(C)NC(=O)CBr)CC1 (stereo not given in full)	15%	·	-4%	-3%	·	·
CC(C)C[C@@H](CC(=O)N[C@H](CC(=O)N[C@@H]1CCNC[C@H]1C(=O)N[C@H](CC(=O)N[C@@H](CCC(=O)O)CC(=O)O)CC(C)C)C(C)C)NC(=O)[C@@H]1CCCC[C@H]1N	3%	·	·	·	·	·

Screening results: PubChem BioAssay, National Center for Advancing Translational Sciences (NCATS)
